This is a sample that favours compounds with a hit; in the whole collection about 8.2% have one here.
KB-3-1 tox = kills parental KB-3-1 adenocarcinoma cells | actives 1.4% (n = 400,000) | KB-3-1 viability, CellTiter-Glo ATP luminescence, 72 h | AID 1347075 | Potency, µM (series often up to 46.1 µM), usual class: cytotoxic; further: on the % scale 0 is the no-effect control and ±100 the full control effect; nearly all actives have a fitted effect of over 60% in size
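72 h, 37 °C compound treatment of KB-3-1 parental cells; CellTiter-Glo added, 10 min, luminescence read. Data corrected against DMSO-only plates and normalized before curve fitting.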
SW480 rereplic = induces DNA re-replication in SW480 colon adenocarcinoma cells; SW480 DNA re-replication, Hoechst DNA content imaging, 48 h; Potency, µM (highest dose often 46.1 µM), inactives show at the top dose re-replication activation, usual class: activators; actives 1.8% (n = 340,000); AID 624297; further: % of control where 0% means no effect; nearly all actives have a fitted effect of over 55% in size
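Cells (250 per well) received 23 nL compound or DMSO by pin tool and were kept 48 hr at 37 C, 5% CO2. Nuclei were then stained with Hoechst for 40 min and scanned for DNA content.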
MCF10A rereplic = inducers of DNA re-replication in MCF 10A breast cells; MCF 10A DNA re-replication, Hoechst nuclear intensity, 48 h; AID 624296; actives 2.9% (n = 350,000); Potency, µM (highest dose often 46.1 µM), inactives show at the top dose activity, positive = re-replication, hits mostly activators; further: % of control where 0% means no effect; nearly all actives have a fitted effect of over 50% in size
ELG1 DNA repair = ELG1-dependent DNA repair inhibition. HEK293T ELG1-luciferase reporter, luminescence, 16 h; DNA damage induced by 5-fluorouridine. Potency, µM (top dose mostly 46.1 µM), without a hit: at the top dose activity change, negative = inhibition, most hits filed as inhibitors. actives 2.3% (n = 330,000); further: on the % scale 0 is the no-effect control and ±100 the full control effect; nearly all actives have a fitted effect of over 55% in size
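Cells (2,000 per well) received 5-fluorouridine plus test compound or DMSO and were incubated 16 hr at 37 °C, 5% CO2. Luciferase activity was read by luminescence 30 min after ONE-Glo addition; signal suppression marked inhibition of damage-induced ELG1 function.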
KB-V1 cytotox = KB-V1 MDR subline cytotoxicity. KB-V1 MDR cells viability, CellTiter-Glo, 72 h. Potency, µM (top dose mostly 46.1 µM), hits mostly cytotoxic. actives 3.4% (n = 400,000); further: on the % scale 0 is the no-effect control and ±100 the full control effect; nearly all actives have a fitted effect of over 60% in size
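KB-V1 cells (P-gp-expressing MDR subline of KB-3-1) in phenol-red-free DMEM with 10% FBS were exposed to library compounds over a concentration series for 72 h at 37 degrees C. Viability read by CellTiter-Glo luminescence; concentration-effect curves fitted after normalization.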
Starred values were filed as active, the others as inactive; i = inactive; u = inconclusive; x = no result shown; ! = not active in a repeat; [ ] = remark or other dose. The call rests on the fitted dose curve; in most records, active means well fitted curve in the direction sought with a large enough effect; inconclusive means small, poorly fitted or top-dose-only effect, or another doubt; inactive means no such curve, though single readings can be large; an effect the other way counts as inactive or inconclusive. Potency means the concentration at half of the fitted maximal effect.

SMILES	KB-3-1 tox	SW480 rereplic	MCF10A rereplic	ELG1 DNA repair	KB-V1 cytotox
CC(C)c1csc(CN2CCCC(CNC(=O)c3cccc4ccccc34)C2)n1 (centres undefined)	i	u	u	u	i
CN(C)c1ccc(C(=O)/C=C/c2ccc(Br)cc2)cc1	i	u	5%	u	i
CCOC(=O)c1ccc(NC(=O)CN2C(=O)NC3(CCCCCCC3)C2=O)cc1	7.3µM*	u	u	8%	i
Cc1ccccc1Sc1ncnc2onc(C)c12	u	-8%	u	-3%	i
COc1cc(-c2noc(C)c2C#Cc2ccc(N)cc2)cc(OC)c1OC	0.82µM*!	1.2µM*	u	-2%	1.3µM*!
O=C(NCc1ccccc1)c1onc(CSc2ccccc2)c1C(=O)NCC1CC1	u	-7%	u	23µM*	u
O=C1CC(N(CCc2ccccc2)C(=S)Nc2ccccc2)C(=O)N1c1ccccc1 (centres undefined)	i	u	u	-6%	16µM*
COCCCNC(=O)COc1ccc(S(=O)(=O)NCc2ccccc2)cc1Cl	i	-5%	1%	0%	21µM*
Cc1ccc(NC(C)C(=O)N/N=C/c2ccc([N+](=O)[O-])s2)cc1 (centres undefined)	u	u	18%	u	i
O=C(C1CC1)N(CCc1ccccc1)Cc1nc2ccccc2c(=O)[nH]1	i	-8%	-1%	u	16µM*
CCCCCCCCCN(CCCCCCCCC)c1ccc(/C=C/c2ccnc3ccccc23)cc1	i	x	x	x	i
O=C(c1ccc(CNS(=O)(=O)c2ccccc2)cc1)N1CCN(Cc2ccccc2)CC1	18µM*	21%	28%	u	4.6µM*
COc1cccc(CNC(=O)c2cccc(N3CCCS3(=O)=O)c2)c1	i	x	x	x	i
Cc1cc(-c2n[nH]c(=S)n2/N=C/C(Cl)=C/c2ccccc2)n[nH]1	u	u	4.6µM*	16%	21µM*
COc1ccc(C(O)c2ncc(-c3ccccc3)[nH]2)cc1F (centres undefined)	i	x	x	x	i
O=C(c1ccccc1-c1nc(-c2ccccc2)no1)N1CCOCC1	i	-14%	7%	-2%	12µM*
Cc1nnc(SCc2cc(=O)oc3ccc4ccccc4c23)n1Cc1ccccc1	i	2%	16%	-12%	16µM*
CCn1c(Sc2ccc([N+](=O)[O-])cn2)nnc1-c1ccco1	21µM*	8%	6.5µM*	-9%	u
COc1cc2c(cc1OC)C1=C(C#N)CN(C3CCCCC3)CN1CC2	i	1%	3%	u	21µM*
CCC(=O)N(C)C[C@H]1Oc2cc(-c3ccccc3F)ccc2S(=O)(=O)N([C@H](C)CO)C[C@H]1C	i	x	x	x	i
CC[C@]12c3[nH]c4cc(-c5ccco5)ccc4c3CCN1C(=O)[C@@H](CC(=O)NCc1cccc(C(F)(F)F)c1)C[C@@H]2C(=O)N1CCN(C(=O)C2CC2)CC1	u	-3%[9.22 µM]	2%	u	i
CCOC(=O)c1cccc(NC(=O)/C=C/c2ccc([N+](=O)[O-])cc2)c1	i	-1%	18%	u	4.1µM*
COC(=O)c1cc(NS(=O)(=O)c2ccc(C(C)C)cc2)ccc1N1CCOCC1	i	3%	u	u	i
Oc1ccccc1N1CCN(C(=S)NCCc2ccccc2)CC1	u	8%	u	u	15µM*
CCN(C(=O)COC(=O)c1oc2ccccc2c1C)c1c(N)n(Cc2ccccc2)c(=O)[nH]c1=O	i	4%	10%	-27%	i
SMILES	KB-3-1 tox	SW480 rereplic	MCF10A rereplic	ELG1 DNA repair	KB-V1 cytotox
CCOC(=O)N1CCN(S(=O)(=O)c2ccc(F)c(C(=O)Nc3ccc(C(C)C)cc3)c2)CC1	i	8%	18%	u	6.5µM*
CCCCN(CC)C(=O)CSc1nc2c(sc3ccccc32)c(=O)n1CCc1ccccc1	i	x	x	x	i
c1ccc(Nc2cc(-c3ccccc3)nc3ncnn23)cc1	i	u	u	-3%	15µM*
Cc1ccc(C(=O)Nc2ccc(C)c(S(=O)(=O)Nc3ccccc3Cl)c2)s1	23µM*	16%	u	21µM*	u
Cc1csc2c(N3CCN(C(=O)Nc4ccc(Cl)c(Cl)c4)CC3)ncnc12	i	-10%	u	18µM*	u
Cc1ccc(-c2nc(CNC(=O)NC3CCCCC3)c(C)o2)cc1	i	x	x	x	i
Fc1cccc2sc(Nc3nnc(-c4ccco4)o3)nc12	u	u	7.3µM*	u	9.2µM*
COc1cc(Cl)c(C)cc1Nc1nc2ccccc2nc1NS(=O)(=O)c1ccccc1	i	x	x	x	i
O=C(c1ccc2c(Cl)c3c(nc2c1)CCCC3)N1CCN(c2ccccc2F)CC1	i	x	x	x	i
COc1cccc2sc3cc(NCCCN4CCOCC4)ccc3c(=O)c12	i	29%	18µM*	13%	i
Cn1c(Cc2cccs2)nnc1SCC(=O)Nc1ccc(C(N)=O)cc1	i	0%	0%	-4%	i
COC(=O)CSc1ncccc1-c1nc2ccccc2[nH]1	i	3%	3%	u	u
C=C(C)Cn1c(=O)c2c(nc3n2CCCN3CCc2ccccc2)n(C)c1=O	i	-14%	4%	16µM*	u
COc1ccc(CCC(=O)NCc2ccc3c(c2)CCN3C(=O)c2ccc(Cl)cc2)cc1	i	x	x	x	i
COc1ccc(NC(=O)c2nnn(Cc3cccc(F)c3)c2N)c(OC)c1	6.5µM*	7%	u	12%	i
COc1ccc2c(CC(=O)NC(Cc3ccc(Cl)cc3)C(=O)O)cc(=O)oc2c1C (centres undefined)	i	-9%	u	0%	i
CCc1nnc2sc(-c3ccc(NC(=O)c4ccco4)cc3)nn12	i	-11%	2%	5%	i
CN1c2ccccc2C(C)(C)C12C=Cc1cc(O)ccc1O2 (centres undefined)	i	22%	-10%	3%	u
CC1CC(C)CN(S(=O)(=O)c2ccc(NC(=O)c3ccc(=O)[nH]c3)cc2)C1 (centres undefined)	4.6µM*	u	5.8µM*	-7%	i
CCCNC(=O)c1ccc2c(c1)nc(C)n2-c1cccc(C)c1	i	15%	5%	14%	i
COCCn1c(=N)c(C(=O)NCCc2ccccc2)cc2c(=O)n3cccc(C)c3nc21	i	1.8µM*	u	x	i
COc1ccc(OCC(=O)Nc2ccncc2)cc1	i	-1%	2%	4%	i
Cc1cc(C)cc(-n2ccnc2SCC(=O)Nc2ccc(C)cc2C)c1	i	x	x	x	i
CCCNC(=O)c1ccccc1NC(=O)COc1cccc2c1OC(C)(C)C2	i	10%	u	15µM*	u
Cc1ccc(N(CCC(=O)O)S(=O)(=O)c2ccccc2)cc1	i	-2%	3%	6%	i

Screening results deposited in PubChem BioAssay by National Center for Advancing Translational Sciences (NCATS).
